BH1578 lux ind: induces V. cholerae light production without autoinducers; AID 588436; V. cholerae BH1578 lux reporter, luminescence, 6 h; activation, % at 18.7 µM; 350,000 compounds, 0.16% hits; in the data active = activation mostly above about 9.7%, no sharp cut-off
Mtb betalactam: beta-lactam sensitization of Mtb H37Rv | M. tuberculosis H37Rv growth with meropenem, percent inhibition | inhibition, % at 25 µM | 330,000 compounds, 0.27% hits | AID 434955; call rule not given here;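 also: growth measured after seven days incubation then overnight dye step; 0% = bacteria only wells and 100% = bacteria with antibiotic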
Sa ugtP lethal: compounds lethal to S. aureus RN4220 ugtP deletion mutant; 330,000 compounds, 0.54% hits; growth inhibition, % (concentration not given with the values); OD600 growth, 16 h; in the data active = growth inhibition above about 68%;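 also: plate controls were untreated wells for no effect and antibiotic for full effect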
PfHsp40 rescue: restores yeast growth despite PfHsp40 toxicity. 340,000 compounds, 0.68% hits. AID 504582. growth rescue, % at 12.5 µM. S. cerevisiae expressing PfHsp40, growth rescue, ATP luminescence; in the data active = growth rescue above about 28%, passing the limit was not always enough;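 also: yeast W303a lacking pdr1 and pdr3 grown in galactose medium; growth measured after three days at 30 °C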
RN4220 kill: S. aureus RN4220 growth inhibition. OD600, 16 h. 330,000 compounds, 0.33% hits. inhibition, % (concentration not given with the values). AID 1259311; in the data active = inhibition above about 85%;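 also: plate controls were untreated cells for no effect and reference antibiotic for full effect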
* marks the source's active call; other numbers are inactive results; i = inactive; ? = inconclusive; · = no result given. This is a sample that favours compounds with a hit; in the whole collection about 1.2% have one here.

SMILES	BH1578 lux ind	Mtb betalactam	Sa ugtP lethal	PfHsp40 rescue	RN4220 kill
COc1cc(C(=O)Nc2ccc(Br)cc2C(=O)c2ccccc2)cc(OC)c1OC	i	-1	-7	81*	-7
COc1ccccc1CNC(=O)C1CSC2(C)CCC(=O)N12 (stereo unspecified)	i	7	0	-1	0
CC(OC(=O)NCc1ccc(C(F)(F)F)cc1)C1O[C@@]2(C)CCCC1O2 (stereo partly specified)	·	·	-1	·	6
CCOC(=O)C1C2COc3ccc(C)cc3C2N2C(=O)c3ccccc3NC(=O)[C@@]12C (stereo partly specified)	·	·	3	·	6
CCOC(=O)c1c(C)[nH]c(C)c1C(=O)COC(=O)c1ccc([N+](=O)[O-])s1	2	99	-4	6	3
Cc1ccc(S(=O)(=O)Oc2cccc(C=Nn3cnnc3)c2)cc1	·	·	10	·	5
Cc1ccc([C@@H]2CC=C(C(=O)O)[C@H](c3ccc(C(C)(C)C)cc3)N2S(=O)(=O)c2ccc(C)cc2)cc1	-1	4	-1	0	45
COC(=O)C1=C(C)N(C)C(=O)NC1c1cc2c(cc1[N+](=O)[O-])OCO2 (stereo unspecified)	·	2	5	35*	2
Cc1ccc(CSC(Nc2ccc(F)cc2)=C(C#N)C#N)cc1	0	-3	97*	0	97*
COc1ccc(C=NN=C2CC(C)(C)Cc3n[nH]c(=O)cc32)cc1	·	·	-1	·	0
CCOC(=O)N1CCN(S(=O)(=O)c2ccc(C(=O)NNc3nc4c(C)cc(C)cc4s3)cc2)CC1	0	-2	-1	·	14
COc1cccc(C=NN(C)C2=NS(=O)(=O)c3ccccc32)c1O	·	·	2	·	5
CN1CCN(c2ccc(C(CC(N)=O)NC(=O)c3ccccc3)cc2[N+](=O)[O-])CC1 (stereo unspecified)	3	-8	-2	37*	0
O=C(NCc1nc2ccccc2[nH]1)C1=CC(c2coc3ccccc3c2=O)CC(OCc2ccc(CO)cc2)O1 (stereo unspecified)	·	·	5	·	1
Clc1ccc(N=c2ssnc2Cl)nc1	-2	-7	95*	1	26
O=c1cc(-c2ccccc2)[nH]n1-c1ccccc1	i	·	-1	-1	6
Cc1nn(-c2nc3ccccc3[nH]2)c(N)c1-c1ccc(Cl)cc1	i	100	95*	3	57
Cc1ccc(CNC(=O)[C@]2(C)CCC[C@@]3(C)C4CC[C@@]5(C)C[C@]4(CCC32)CC5=O)cc1 (stereo partly specified)	-19	0	·	95*	·
CCOc1cc(C2C(C(=O)c3ccc(C)o3)=C(O)C(=O)N2CCc2ccccc2)ccc1O (stereo unspecified)	-1	2	48	77*	18
NC(=O)N=Nc1c2[nH]c3ccccc3nc-2c2ccccc12	i	99	·	45*	·
COCCCNC(=O)c1ccc(S(=O)(=O)c2ccc(C)cc2)c(NC(C)=O)c1	i	-4	2	91*	-3
Cn1c(N/N=C/c2cccs2)cc(=O)n(C)c1=O	33*	-5	·	-1	·
CCc1c(C2(O)CCCCC2)[nH]c2cc(C(F)(F)F)ccc12	i	80	·	299*	·
CC1CCc2[nH]c3ccc(C(=O)O)cc3c2C1 (stereo unspecified)	i	5	-4	3	5
Nc1nc(CSc2n[nH]c(-c3ccccc3)n2)nc(Nc2ccccc2)n1	i	-2	6	68*	4
SMILES	BH1578 lux ind	Mtb betalactam	Sa ugtP lethal	PfHsp40 rescue	RN4220 kill
O=C(NN=Cc1ccccc1O)c1ccc2c(c1)OCO2	·	·	-3	·	6
C#CCNC(=O)C1=CC(c2ccccc2)CC(OCCCCO)O1 (stereo unspecified)	·	·	2	·	0
COc1cccc(N2C(CC(C)=O)c3ccc(C=CC(C)=O)cc3S2(=O)=O)c1 (stereo unspecified)	·	·	8	·	5
Cc1nn(-c2nc3ccccc3[nH]2)c(=O)c2ccccc12	-1	2	-3	-6	5
COc1cc(CCc2ccccc2)c(C(=O)O)c(O)c1CC=C(C)C	0	·	·	6	·
CCCCCCCn1c2c(c(=N)c3c1CCC3)CCCC2	0	·	99*	-1	11
c1ccc2c(c1)c1c(c3ccccc32)CN2CCCC2C1 (stereo unspecified)	i	·	·	76*	·
Nc1ccc(N=Nc2ccccc2)c2ccccc12	-6	-6	7	-1	3
O=C(CNC(=O)C1COc2ccccc2O1)NN=Cc1ccc(Br)cc1 (stereo unspecified)	·	·	6	·	5
O=C(NN=Cc1cc(=O)[nH]c(=O)[nH]1)c1ccncc1	i	·	·	30*	·
CCN=C1Cn2c(nc3scc(-c4ccccc4)c3c2=O)CN1CC	17*	-11	13	0	3
CC(O)c1nc2ccccc2n1C1CCCCC1 (stereo unspecified)	i	7	6	74*	3
S=C(NCCCn1ccnc1)Nc1cccc(Cl)c1	0	-11	3	35*	0
COc1cccc2sc(Nc3nnc(-c4ccc(F)cc4)o3)nc12	0	99	11	0	6
Cc1cc(NC(c2cccnc2)c2ccc3cccnc3c2O)no1 (stereo unspecified)	3	47	-8	?	11
OCCC1CC(O)C(O)[C@]2(CCc3ccccc3O2)O1 (stereo partly specified)	·	·	-4	·	3
O=C(c1cc2ccccc2o1)N1CCN(c2ccccc2Cl)CC1	19	6	4	187*	6
S=C1NC[C@H](Cc2ccccc2)N1CC1CCN(CCCC2CCCC2)CC1	-3	·	·	-1	·
Fc1cccc2sc(Nc3nnc(-c4ccco4)o3)nc12	i	95	38	74*	50
S=C(NCCc1ccc(Cl)cc1)Nc1ccc(Cl)cc1Cl	2	13	99*	70*	100*
CC(CN=[N+]=[N-])CN1CCC(O)CCC1=O (stereo unspecified)	·	·	2	·	5
O=C(NC1CCCCC1)c1ccc2c(c1)OCO2	0	2	-1	0	7
Cc1ccc(S(=O)(=O)N2C(c3ccc(Cl)c(Cl)c3)CC=C(C(=O)O)C2c2cccc(Cl)c2)cc1 (stereo unspecified)	·	·	100*	·	88*
CC(NC(=O)OCc1ccccc1)C(=O)NNC(=O)C(Cc1ccccc1)NC(=O)OC(C)(C)C (stereo unspecified)	·	·	3	·	7
CCOC(=O)c1c2ccccc2[n+]([O-])n1C(C)C(N)=O (stereo unspecified)	·	·	5	·	6
C=C(C)CNC(=S)NNC(=O)CCn1c2ccc(Cl)cc2c2cc(Cl)ccc21	i	80	43	11	93*
CCCCCc1nc2c(c(=O)c3ccccc3n2C)c(=O)n1C1CCCCCC1	i	89	100*	10	99*
CCCCN(CC)S(=O)(=O)c1ccc(C(=O)Nc2nnc(-c3ccccc3Cl)o2)cc1	i	91	100*	-1	100*

Screening results as filed in PubChem.
